This is an account of results in PubChem BioAssay (NCATS).

Values without a mark were called inactive. Inconclusive results are not listed. Activity calls are given as the source filed them. Unless noted, calls follow the shape of the dose curve; as a rule, active = well fitted curve in either direction with a large enough effect (not every such curve was filed as active); inconclusive = small, poorly fitted or top-dose-only effect, or another doubt; inactive = flat fitted curve, though single readings scatter.

For assay [1], the target named is Lysosomal acid glucosylceramidase (Homo sapiens) (UniProt P04062). Description: Glucocerebrosidase-p2 (AID 348; in the data active = potency below about 10 µM; also: potency is read from the fitted curve at half-maximal effect). The note with it: purified GBA, blue fluorogenic substrate, 40 min. The essentials:
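Normal human glucocerebrosidase (0.2 nM) with blue fluorogenic substrate (80 uM final) in citrate/phosphate pH 5.9 with 10mM sodium taurocholate, 0.01% tween-20; 40 min RT, NaOH/glycine stop; fluorescence Ex 365/Em 440; AC50 from a titration from 0.6 nM upwards.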

Assay [2] in a line: AP1 Signaling Pathway (AID 357). Also: % is scaled to controls: 0 for no effect and ±100 for the full control effect. The note with it: ME-180 AP-1-bla reporter, EGF-induced, beta-lactamase ratio, 5 h; at 7.69 µM (top of the series) unless noted. The essentials: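 ME-180 cells with beta-lactamase reporter under AP-1 response element, stimulated with EC50 EGF; compounds tested in titration series, 5 h at 37 °C. CCF4 substrate added 2.5 h at room temperature; 460/530 nm emission ratio gave %activity and AC50.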

Assay [3] has as its target Cytochrome P450 1A2 (Homo sapiens) (UniProt P05177). Description: p450-cyp1a2 (AID 410; calls by dose curve; also: potency is read from the fitted curve at half-maximal effect). The settings on record: recombinant CYP1A2, luciferin-ME demethylation, luminescence; series mostly up to 57 µM. The procedure, abridged: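 O-Demethylation of luciferin 6' methyl ether by human CYP1A2 is monitored as luciferase luminescence. Substrate sits at Km (100uM); enzyme is 20nM. Values are scaled to 57 uM furafylline as maximal inhibition.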

Assay [4] can be described thus: NFAT Signaling Pathway (AID 444).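 Also: carbachol stimulus at about its EC50 of 1 µM final; % is scaled to controls: 0 for no effect and ±100 for the full control effect.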 The note with it: Jurkat NFAT-bla M1, carbachol, beta-lactamase ratio, 5 h; at 7.69 µM (top of the series) unless noted. The procedure, abridged:
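Jurkat cells carrying an NFAT-driven β-lactamase reporter and co-transfected muscarinic M1 receptor were treated with compound plus carbachol (1 uM final, an EC50 level) for 5 h at 37 °C. CCF4 loading followed for 1 h at RT; 460/530 nm ratio gave %activity.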

Assay [5] is described as follows: Stat Signaling Pathway (AID 446).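 Also: ME-180 cervical cancer cells given 40 pM IL-6 alongside compound; SIE-controlled beta-lactamase reporter measured as 460/530 nm FRET emission ratio; % is scaled to controls: 0 for no effect and ±100 for the full control effect.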 The note with it: ME-180 (cervical carcinoma) SIE beta-lactamase reporter, IL-6 stimulated, 5 h; at 7.69 µM (top of the series) unless noted. The essentials:
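Normalization used AC90 stimulation (300 pM IL-6) and AC90 inhibition (125 nM pan-JAK inhibitor at 40 pM IL-6). The underlying signal is SIE-driven beta-lactamase in ME-180 cells after 5 h IL-6 exposure with compound.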

Assay [6] addresses Glucocorticoid receptor (Homo sapiens) (UniProt P04150). Description: GR-EFC Redistribution (AID 451; calls by dose curve; also: potency is read from the fitted curve at half-maximal effect). The note with it: CHO-K1 GR-EFC translocation, beta-gal luminescence, 2 h. The procedure, abridged: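 CHO-K1 cells stably expressing nuclear-localized β-gal enzyme acceptor and GR fused C-terminally to the enzyme donor fragment; ligand-driven nuclear translocation restores β-gal by complementation. Compounds titrated up to 46 uM final, 2 h at 37 °C; luminescence read.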

The target of assay [7] is Mitogen-activated protein kinase 10 (Mus musculus) (UniProt Q61831). Description: JNK3 AlphaScreen Assay (AID 530).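 Also: kinase came from lysate of stimulated human HepG2 cells; signal reports phosphorylation of biotinylated GST-cJun 1-79 at Ser73 with 10 µM ATP; % is scaled to controls: 0 for no effect and ±100 for the full control effect.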 The settings on record: JNK3 lysate, c-Jun phosphorylation; series mostly up to 57.1 µM. The essentials:
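Phosphorylation of biotinylated GST-cJun(1-79) at Ser73 is measured by AlphaScreen proximity luminescence. Enzyme is JNK3 in HepG2 lysates activated with interleukin-1beta and tumor necrosis factor alpha; ATP is 10 uM final.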
On the technique in general: In Alpha technology, singlet oxygen from a donor bead excites a nearby acceptor bead.

The target in assay [8] is 3',5'-cyclic-AMP phosphodiesterase 4B (Homo sapiens) (UniProt Q07343). Description: qHTS Assay for Inhibitors of PDE-IV (AID 607; active = well fitted activation curve with a large enough effect in the main read-out, with a control signal flat, not every such curve was filed as active; also: % of control where 0% means no effect). The settings on record: HEK293 ACTOne CNG channel cells, membrane potential fluorescence; series mostly up to 22.9 µM. The procedure, abridged: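 HEK293 ACTOne cells with CNG channel (1000/well), endogenous PDE4; membrane potential dye, compounds up to 22.9 uM final. Fluorescence Ex 535/Em 590; RO 20-1724 (100 uM final) as reference.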
3',5'-cyclic-AMP phosphodiesterase 4B (Homo sapiens), sequence (Q07343 whole entry, looked up): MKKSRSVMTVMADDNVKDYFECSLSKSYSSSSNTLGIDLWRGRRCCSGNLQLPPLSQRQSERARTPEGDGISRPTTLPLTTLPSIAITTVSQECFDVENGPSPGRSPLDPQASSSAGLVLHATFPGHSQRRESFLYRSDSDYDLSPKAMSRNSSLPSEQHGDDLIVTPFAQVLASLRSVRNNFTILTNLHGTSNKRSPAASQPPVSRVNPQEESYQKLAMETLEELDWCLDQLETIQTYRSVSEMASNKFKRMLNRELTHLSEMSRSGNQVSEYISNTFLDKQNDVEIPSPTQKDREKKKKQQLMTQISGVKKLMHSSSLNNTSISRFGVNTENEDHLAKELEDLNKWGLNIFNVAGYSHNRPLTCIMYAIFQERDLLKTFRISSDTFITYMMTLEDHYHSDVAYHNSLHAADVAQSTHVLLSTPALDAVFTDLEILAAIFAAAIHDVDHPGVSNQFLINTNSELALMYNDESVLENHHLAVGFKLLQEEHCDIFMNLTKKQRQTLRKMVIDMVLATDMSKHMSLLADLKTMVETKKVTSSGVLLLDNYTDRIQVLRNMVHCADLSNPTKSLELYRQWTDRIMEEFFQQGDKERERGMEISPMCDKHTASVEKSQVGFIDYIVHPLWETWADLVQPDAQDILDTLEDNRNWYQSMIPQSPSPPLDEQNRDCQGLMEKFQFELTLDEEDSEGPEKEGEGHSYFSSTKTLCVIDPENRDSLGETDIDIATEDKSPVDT
For orientation: In qHTS, concentration-response curves come from the screen itself.

Assay [9] addresses Cytochrome P450 3A4 (Homo sapiens) (UniProt P08684). Description: qHTS Assay for Inhibitors and Substrates of Cytochrome P450 3A4 (AID 884; active = well fitted curve in the direction sought with a large enough effect; an effect the other way counts as inactive or inconclusive; also: % is scaled to controls: 0 for no effect and ±100 for the full control effect; nearly all actives have a fitted effect of over 50% in size). The note with it: recombinant CYP3A4, Luciferin-PPXE luminescence; series mostly up to 57.1 µM. The essentials: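 Luminescent readout of luciferin produced by CYP3A4 (20 nM) dealkylation of Luciferin-PPXE, 25 uM (its KM). NADPH-driven reaction ran 60 min at RT after 10 min compound preincubation; data scaled to 57 uM ketoconazole as 100% inhibition.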

A short description of assay [10]: Primary qHTS for small molecule stabilizers of the endoplasmic reticulum resident proteome: Secreted ER Calcium Modulated Protein (SERCaMP) assay (AID 1508630; active = well fitted curve in the direction sought with a large enough effect; an effect the other way counts as inactive or inconclusive; also: % is scaled to controls: 0 for no effect and ±100 for the full control effect). The note with it: SH-SY5Y GLuc-SERCaMP (Gaussia luciferase released on ER calcium loss) secretion, thapsigargin, luminescence; series mostly up to 38.4 µM. The essentials:
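The SH-SY5Y reporter protocol was run at 3 concentrations up to 38.3 uM (primary) or 11 concentrations (follow-up): 16 h compound, 100 nM thapsigargin for 4 h, then extracellular luciferase luminescence.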

In assay [11] the target is Cytochrome P450 3A4 (Homo sapiens) (UniProt P08684). Description: qHTS Assay for Activators of Cytochrome P450 3A4 (AID 885; active = well fitted curve in the direction sought with a large enough effect; an effect the other way counts as inactive or inconclusive; also: nearly all actives have a fitted effect of over 65% in size; also: potency is read from the fitted curve at half-maximal effect). The settings on record: recombinant CYP3A4, Luciferin-PPXE luminescence, 60 min; series mostly up to 57.1 µM. The essentials: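 Human CYP3A4 dealkylates Luciferin-PPXE to luciferin, which luciferase detection converts to light. Substrate was at its KM (25uM), buffer 200mM KPO4, reaction 60 min at RT.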
Cytochrome P450 3A4 (Homo sapiens), sequence (P08684 whole entry, looked up): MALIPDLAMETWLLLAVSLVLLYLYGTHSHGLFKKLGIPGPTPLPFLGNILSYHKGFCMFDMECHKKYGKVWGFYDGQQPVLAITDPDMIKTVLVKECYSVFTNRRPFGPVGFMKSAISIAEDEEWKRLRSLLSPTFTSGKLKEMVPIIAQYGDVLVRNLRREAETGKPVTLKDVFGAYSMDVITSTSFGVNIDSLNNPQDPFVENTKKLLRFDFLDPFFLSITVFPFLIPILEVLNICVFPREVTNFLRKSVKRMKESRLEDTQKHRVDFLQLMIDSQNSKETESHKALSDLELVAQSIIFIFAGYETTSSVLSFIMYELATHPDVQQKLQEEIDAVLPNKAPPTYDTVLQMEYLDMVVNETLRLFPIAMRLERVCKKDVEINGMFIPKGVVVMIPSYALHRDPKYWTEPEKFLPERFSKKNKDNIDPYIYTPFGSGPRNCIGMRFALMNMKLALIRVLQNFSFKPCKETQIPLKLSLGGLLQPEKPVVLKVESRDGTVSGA

Assay [12] has as its target Cytochrome P450 2C9 (Homo sapiens) (UniProt P11712). Description: qHTS Assay for Inhibitors and Substrates of Cytochrome P450 2C9 (AID 883; active = well fitted curve in the direction sought with a large enough effect; an effect the other way counts as inactive or inconclusive; also: nearly all actives have a fitted effect of over 60% in size; also: potency is read from the fitted curve at half-maximal effect). The note with it: recombinant CYP2C9, luciferin-H luminescence, 60 min; series mostly up to 57.1 µM. The essentials: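 Human CYP2C9 (10nM) hydroxylated Luciferin-H (100uM, at its KM) to luciferin in 25mM KPO4. Compound was preincubated 10 min at 37C, then NADPH regeneration started a 60 min reaction at 37C. Luminescence was read after detection reagent, normalized to 57uM sulphaphenazole.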

Assay [13] has as its target Cytochrome P450 2C19 (Homo sapiens) (UniProt P33261). Description: qHTS Assay for Inhibitors and Substrates of Cytochrome P450 2C19 (AID 899; active = well fitted curve in the direction sought with a large enough effect; an effect the other way counts as inactive or inconclusive; also: nearly all actives have a fitted effect of over 60% in size; also: potency is read from the fitted curve at half-maximal effect). The note with it: recombinant CYP2C19, luciferin-H EGE luminescence; series mostly up to 57.1 µM. The essentials:
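Human CYP2C19 (5nM) with Luciferin-H EGE at 10uM (its KM) in 50mM KPO4 was preincubated with compound for 10 min at 37C. NADPH regeneration started a 60 min 37C reaction. Luciferin was read by luminescence, normalized to 57uM ketoconazole.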

Cytochrome P450 1A2 (Homo sapiens), sequence (P05177 whole entry, looked up): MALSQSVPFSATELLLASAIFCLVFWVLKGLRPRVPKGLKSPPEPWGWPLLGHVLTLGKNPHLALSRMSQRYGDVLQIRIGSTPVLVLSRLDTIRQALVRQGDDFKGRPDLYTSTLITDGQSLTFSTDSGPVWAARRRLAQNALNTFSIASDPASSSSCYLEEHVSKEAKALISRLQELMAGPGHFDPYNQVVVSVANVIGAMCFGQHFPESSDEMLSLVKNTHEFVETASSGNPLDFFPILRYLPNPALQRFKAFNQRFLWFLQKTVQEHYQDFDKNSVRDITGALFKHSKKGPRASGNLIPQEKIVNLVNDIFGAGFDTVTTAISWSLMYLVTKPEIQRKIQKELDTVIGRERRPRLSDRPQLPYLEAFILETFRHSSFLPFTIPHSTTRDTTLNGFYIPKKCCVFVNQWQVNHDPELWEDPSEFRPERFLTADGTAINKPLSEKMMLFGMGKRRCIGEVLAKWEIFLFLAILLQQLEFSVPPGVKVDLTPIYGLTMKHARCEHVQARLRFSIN
Lysosomal acid glucosylceramidase (Homo sapiens), sequence (P04062 whole entry, looked up): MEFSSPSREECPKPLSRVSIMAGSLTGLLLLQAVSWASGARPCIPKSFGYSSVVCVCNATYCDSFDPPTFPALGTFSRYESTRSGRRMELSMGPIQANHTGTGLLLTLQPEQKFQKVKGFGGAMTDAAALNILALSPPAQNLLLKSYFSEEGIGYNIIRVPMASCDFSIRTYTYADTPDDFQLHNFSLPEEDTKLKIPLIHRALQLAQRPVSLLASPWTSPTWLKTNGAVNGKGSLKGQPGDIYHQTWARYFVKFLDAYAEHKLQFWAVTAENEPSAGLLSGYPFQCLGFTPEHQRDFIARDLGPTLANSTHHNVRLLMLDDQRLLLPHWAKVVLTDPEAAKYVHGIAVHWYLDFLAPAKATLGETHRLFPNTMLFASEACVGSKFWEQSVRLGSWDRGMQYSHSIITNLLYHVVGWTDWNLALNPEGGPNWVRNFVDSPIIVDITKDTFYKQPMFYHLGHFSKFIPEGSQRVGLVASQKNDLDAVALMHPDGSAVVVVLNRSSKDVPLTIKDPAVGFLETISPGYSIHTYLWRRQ
Glucocorticoid receptor (Homo sapiens), sequence (P04150 whole entry, looked up, the tested form may be a part): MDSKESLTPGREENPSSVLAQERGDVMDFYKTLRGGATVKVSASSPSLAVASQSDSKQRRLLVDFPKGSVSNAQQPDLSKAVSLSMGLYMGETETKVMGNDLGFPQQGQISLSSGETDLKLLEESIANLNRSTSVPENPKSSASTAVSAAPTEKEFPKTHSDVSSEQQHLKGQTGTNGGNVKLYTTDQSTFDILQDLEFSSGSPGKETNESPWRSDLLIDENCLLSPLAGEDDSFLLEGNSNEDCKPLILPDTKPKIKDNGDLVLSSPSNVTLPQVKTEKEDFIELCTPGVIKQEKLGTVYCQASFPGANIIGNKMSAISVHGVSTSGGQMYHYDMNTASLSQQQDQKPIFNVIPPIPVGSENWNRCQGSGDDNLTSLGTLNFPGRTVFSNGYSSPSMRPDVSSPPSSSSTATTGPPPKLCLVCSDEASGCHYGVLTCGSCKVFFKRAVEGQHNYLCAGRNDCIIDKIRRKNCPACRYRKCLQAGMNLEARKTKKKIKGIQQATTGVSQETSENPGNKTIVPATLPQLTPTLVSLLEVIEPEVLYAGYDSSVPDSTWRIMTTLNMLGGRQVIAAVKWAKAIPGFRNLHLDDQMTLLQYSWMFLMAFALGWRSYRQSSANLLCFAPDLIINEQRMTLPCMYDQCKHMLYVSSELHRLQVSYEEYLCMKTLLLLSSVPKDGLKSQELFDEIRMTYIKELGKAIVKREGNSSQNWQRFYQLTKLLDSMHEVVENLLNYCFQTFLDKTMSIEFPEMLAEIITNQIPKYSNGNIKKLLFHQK
Cytochrome P450 2C9 (Homo sapiens), sequence (P11712 whole entry, looked up): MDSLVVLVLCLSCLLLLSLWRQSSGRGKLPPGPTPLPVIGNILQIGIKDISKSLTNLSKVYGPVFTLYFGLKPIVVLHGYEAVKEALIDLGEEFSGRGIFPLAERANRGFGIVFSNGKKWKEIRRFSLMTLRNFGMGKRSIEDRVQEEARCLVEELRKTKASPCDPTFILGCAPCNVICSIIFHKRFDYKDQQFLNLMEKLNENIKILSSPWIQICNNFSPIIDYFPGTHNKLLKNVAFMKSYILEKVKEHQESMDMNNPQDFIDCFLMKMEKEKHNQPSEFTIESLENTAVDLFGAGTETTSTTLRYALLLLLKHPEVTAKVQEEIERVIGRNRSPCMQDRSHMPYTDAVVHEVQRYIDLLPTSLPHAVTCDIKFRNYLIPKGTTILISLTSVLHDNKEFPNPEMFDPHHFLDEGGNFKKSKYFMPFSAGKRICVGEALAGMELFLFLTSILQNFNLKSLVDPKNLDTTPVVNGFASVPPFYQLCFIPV
Cytochrome P450 2C19 (Homo sapiens), sequence (P33261 whole entry, looked up): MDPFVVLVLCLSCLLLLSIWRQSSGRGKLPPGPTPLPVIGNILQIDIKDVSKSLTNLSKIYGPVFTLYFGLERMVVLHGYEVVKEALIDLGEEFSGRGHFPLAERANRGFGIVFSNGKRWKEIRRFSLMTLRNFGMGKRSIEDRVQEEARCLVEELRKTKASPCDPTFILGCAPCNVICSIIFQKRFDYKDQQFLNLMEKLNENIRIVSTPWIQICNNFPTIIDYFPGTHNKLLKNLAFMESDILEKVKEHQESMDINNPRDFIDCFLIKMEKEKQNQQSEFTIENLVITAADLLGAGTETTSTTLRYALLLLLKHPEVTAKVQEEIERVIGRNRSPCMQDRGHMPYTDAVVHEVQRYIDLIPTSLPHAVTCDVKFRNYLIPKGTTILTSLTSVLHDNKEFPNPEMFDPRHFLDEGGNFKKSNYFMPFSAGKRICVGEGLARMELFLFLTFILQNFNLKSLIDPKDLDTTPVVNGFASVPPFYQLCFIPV

In the case of `Cn1cccc1C(=O)N1CCC2(CC1)CCN(c1ncccn1)CC2`, the figures for the Potency in assay [1] and in [6] were more than 11.4 µM and more than 46 µM, respectively. Further, the activity change, negative = inhibition in assay [2] was 0.908%; in assay [4] it was 5.08%. In addition, the Potency entry in [3], in assay [7], in assay [8] and in assay [9] was “inactive” each time. Besides, the activity, negative = inhibition in [5] was -4.72%. Besides, in assay [10], the result was inactive.

Consider `O=C(c1cnccn1)N1CCC[C@@]2(CCN(Cc3ccncc3)C2)C1`, for which the Potency is more than 11.4 µM in [1], 15.8 µM (active) in [3] and more than 46 µM in assay [6]. Besides, the activity change, negative = inhibition in [2] was -3.77%; in assay [4], 7.13%. The activity, negative = inhibition in assay [5] was -5.95%. The Potency entry in assay [7], in assay [8] and in assay [11] was “inactive” throughout. The result in assay [10] was inactive.

On to `COCC(=O)N1CCC2(CC1)CN(C(=O)Nc1ccccc1)C2`, for which the Potency in assay [1] is more than 11.4 µM; in assay [3], 12.6 µM (active); in assay [6] it was more than 46 µM; in assay [12] it was 1.58 µM (active); in assay [13] it was 5.01 µM (active). Also, the activity change, negative = inhibition in [2] is 7.47%; in assay [4] it was 18.9%. Also, in assay [5], the activity, negative = inhibition is -7.39%. Moreover, the Potency result in assay [7] and in assay [8] was “inactive” each time. Besides, the result in assay [10] was inactive.

For `CS(=O)(=O)N1CCC[C@@]2(CCN(C(=O)Nc3cccc(C#N)c3)C2)C1`, the Potency in assay [1] is more than 11.4 µM; in assay [6], more than 46 µM. The activity change, negative = inhibition in [2] is -2.32%; in assay [4], 9.12%. Moreover, the Potency result in assay [3], in [7], in [8] and in assay [11] was “inactive” throughout. In assay [5], the activity, negative = inhibition is 1.86%. In addition, the result in assay [10] was inactive.

For the compound `O=C(c1cccc(F)c1)N1CCC2(CC1)CN(c1ccc(-c3ccccc3)cc1)C2`, the results for the Potency in assay [1], in assay [6] and in [11] were more than 11.4 µM, more than 46 µM and 2.51 µM (active), respectively. In addition, the figures for the activity change, negative = inhibition in [2] and in assay [4] were 9.76% and -5.75%, respectively. For the same compound, the Potency result in assay [3], in assay [7], in assay [8] and in [9] was “inactive” throughout. In assay [5], the activity, negative = inhibition was -20.4%. For the same compound, the outcome in assay [10] was inactive.

Take `O=C(Oc1ccccc1)N1CCC2(CC1)CN(c1ncccn1)C2`: the Potency in [1] was more than 11.4 µM; in [3], 25.1 µM (active); in assay [6] it was more than 46 µM; in assay [11], 15.8 µM (active). The activity change, negative = inhibition in assay [2] is -11.2%; in assay [4], -7.82%. For the same compound, the activity, negative = inhibition in [5] is -0.184%. Also, the Potency entry in assay [7], in [8] and in assay [9] was “inactive” in each case. The outcome in assay [10] was inactive.

On to `CS(=O)(=O)N1CCC2(CC1)CN(c1ccc(-c3ccccc3)cc1)C2`, for which the Potency was more than 11.4 µM in assay [1] and more than 46 µM in [6]. For the same compound, the activity change, negative = inhibition in [2] was -8.52%; in assay [4] it was -6.69%. In addition, the Potency result in assay [3], in [7], in [8], in assay [12] and in [13] was “inactive” in each case. Moreover, the activity, negative = inhibition in assay [5] is -25.1%. For the same compound, the result in [10] was inactive.
